Six compounds from PubChem BioAssay (NCATS) can be followed below.

Test [1] in a line: Cell Viability - MRC5 (AID 434; calls by dose curve;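 further: potency means the concentration at half of the fitted maximal effect; cells exposed to compound for 40 hours at 37 °C; potency reflects cytotoxicity seen as loss of intracellular ATP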). The note with it: MRC5 lung fibroblast viability, qHTS. The gist of the method: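 qHTS cytotoxicity in human lung fibroblast MRC5 cells; 40 hr treatment, 37 °C; cellular ATP by luciferase luminescence; DMSO = 0%, 100 uM tamoxifen = 100% inhibition; Hill-fit AC50.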
(In general: qHTS replaces the single test concentration by a dilution series.)

Test [2] can be described thus: Cell Viability - HUV-EC-C (AID 542).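 Further: cells exposed to compound for 40 hours; nearly all actives have a fitted effect of over 35% in size.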 Further: potency means the concentration at half of the fitted maximal effect. The note with it: HUV-EC-C endothelial cell viability, qHTS; series mostly up to 92.2 µM. Summed up: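 Decrease in cellular ATP, quantified by luciferase luminescence, reflects toxicity in normal human vascular endothelial HUV-EC-C cells given compound for 40 hr in complete culture medium. Values are AC50s from concentration-response curves.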

A short description of test [3]: Cellular Toxicity (caspase-3) HepG2 (AID 654).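 Further: cells exposed to compound for 16 hours before reading.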 The note with it: HepG2 caspase-3 activation, luminescence; series mostly up to 92.2 µM. Summed up:
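qHTS, HepG2, 1500 cells/well, complete medium; cpd 16 h 37 °C; Caspase-Glo 3/7, 20 min RT; lum. Norm: DMSO vs 100 uM tamoxifen; AC50 Hill fit.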

The nature of test [4]: Cellular Toxicity (caspase-3) HUV-EC-C (AID 656). The note with it: HUV-EC-C cells, caspase-3 activation (apoptosis); series mostly up to 92.2 µM. The gist of the method:
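HUV-EC-C endothelial cells, 1000/well, were pre-incubated 5 hr at 37°C, then exposed to compounds for 16 hr at 37°C. Caspase-Glo 3/7 luminescence was read after 20 min at room temperature. AC50 came from Hill fits, normalized to DMSO and 100 uM tamoxifen.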

The nature of test [5]: Cellular Toxicity (caspase-3) SHSY5Y (AID 657). Further: potency means the concentration at half of the fitted maximal effect. As to conditions: SH-SY5Y caspase-3 activation; series mostly up to 91.7 µM. The gist of the method: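 SH-SY5Y human neuroblastoma cells (1500/well) were treated with compounds for 16 h at 37 °C, then Caspase-Glo 3/7 luminescence was read after 1 h at room temperature. Data normalized to DMSO and 10 uM staurosporine; AC50 from Hill fits.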

Test [6] is described as follows: Cellular Toxicity (caspase-3) BJ (AID 658). As to conditions: BJ fibroblasts, luminescence; Potency: caspase-3 activation; series mostly up to 91.7 µM. Summed up: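 Readout: Caspase-Glo 3/7 luminescence increase in BJ cells after 16 hr treatment at 37 °C. Staurosporine and tamoxifen served as positive controls; AC50 values came from Hill modelling of data normalized to DMSO and 10 uM staurosporine.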

Test [7] is described as follows: Cellular Toxicity (caspase-3) MRC-5 (AID 659). The note with it: MRC-5 cells, luminescence, normalized: DMSO 0%, 10 µM staurosporine 100%; series mostly up to 91.7 µM. The gist of the method:
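Concentration-dependent caspase 3/7 activation is measured in human normal lung fibroblasts (MRC-5) following 16-hour treatment. AC50 values come from standard Hill-equation modeling of luminescence normalized to DMSO and 10 uM staurosporine.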

The nature of test [8]: Cellular Toxicity (caspase-3) Mesangial (AID 660).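 Further: combined caspase 3 and 7 activity read by Caspase-Glo luminescence; cells exposed to compound for 16 h before the caspase read.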 The note with it: mesangial cells, normalized: DMSO 0%, 100 µM tamoxifen 100%; series mostly up to 91.7 µM. Summed up:
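Concentration-response qHTS: compound-induced rise in caspase 3/7 luminescence in human mesangial cells after 16 h, normalized to DMSO and 100 uM tamoxifen controls.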

Test [9] can be described thus: Cellular Toxicity (caspase-3) H-4-II-E (AID 663).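 Further: cells exposed to compound for 16 hr before readout.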 The note with it: H-4-II-E rat hepatoma; Potency: caspase-3 activation; series mostly up to 92.2 µM. Summed up:
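Apoptosis induction is scored as increased luminescence from caspase 3/7 substrate cleavage in rat hepatoma H-4-II-E cells exposed to compound for 16 hr. Activity is scaled between DMSO and 100 uM tamoxifen.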

A short description of test [10]: Cellular Toxicity (caspase-3) Hek293 (AID 664).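 Further: cells exposed to compound for 16 h at 37 °C before readout.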 The note with it: HEK293 caspase-3 activation, DMSO = 0%, 100 µM tamoxifen = 100%; at 92.2 µM (top of the series). The gist of the method: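 Activation of caspase-3/7 is measured as increased luminescence from cleaved peptide-aminoluciferin substrate in HEK293 cells treated 16 hours at 37 °C. AC50 values come from Hill-equation fits of concentration-response data.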

Test [11] in a line: Cellular Toxicity (caspase-3) N2a (AID 665).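 Further: compound exposure lasted 16 h at 37 °C before readout.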 As to conditions: N2a cells, luminescence, normalized: DMSO 0%, 10 µM staurosporine 100%; series mostly up to 92.2 µM. Summed up: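 Plated mouse neuroblastoma N2a cells received titrated compounds for 16 h in complete medium. Caspase activity was then detected with a peptide-aminoluciferin luminescent reagent.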
Test [12] in a line: Cellular Toxicity (caspase-3) NIH 3T3 (AID 666).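 Further: caspase signal read after 16 h compound exposure; 0% = DMSO basal and 100% = 100 µM tamoxifen stimulation.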 The note with it: NIH 3T3 caspase-3 activation, apoptosis/toxicity, 0% DMSO, 100% is 100 µM tamoxifen; series mostly up to 92.2 µM. Summed up: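 Concentration-response qHTS in NIH 3T3 mouse fibroblasts scores caspase-3/7 activation as rising luminescence after 16 hr compound exposure. Signals are scaled between DMSO-only and 100 uM tamoxifen.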

Test [13] is described as follows: Cellular Toxicity (caspase-3) Renal Proximal Tubule (AID 667).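 Further: cells exposed to compound for 16 hours at 37 °C before detection.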 As to conditions: renal proximal tubule cells, primary cells freshly taken from rat; Potency: caspase-3 activation; series mostly up to 91.7 µM. Summed up:
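Primary rat proximal tubule cells, 1000/well, 5 h plating at 37 °C, then compound 16 h at 37 °C. Caspase-Glo 3/7 reagent, 1 h RT, luminescence. Normalized to DMSO (basal) and 10 uM staurosporine (100%); Hill-fit AC50.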

A short description of test [14]: MultiTox-Fluor Cytotoxicity Assay - LYMP1-003 - Live Cells (AID 962). Further: potency means the concentration at half of the fitted maximal effect. The note with it: LYMP1-003 lymphoblastoid cells, MultiTox-Fluor live-cell protease fluorescence; series mostly up to 92.2 µM. The gist of the method: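 Cells plated at 2500 per well and incubated 5 hr; compounds added and incubated 16 hr at 37 C; MultiTox-Fluor reagent added for 60 min at room temperature; fluorescence of liberated AFC measured at 405/510 nm.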

Test [15] is described as follows: Cell Viability - LYMP2-003 (AID 965).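 Further: cells exposed to compounds for 24 h before reading; nearly all actives have a fitted effect of over 50% in size.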 Further: potency means the concentration at half of the fitted maximal effect. The note with it: LYMP2-003 lymphoblastoid cell viability; series mostly up to 92.2 µM. The gist of the method: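 Human lymphoblastoid cells (2500/well) were pre-incubated 5 hr at 37 C, then exposed to compounds over a concentration range for 24 hr at 37 C. Intracellular ATP was read by CellTiter-Glo luminescence; AC50 came from Hill-equation fits.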

Test [16] can be described thus: qHTS Assay for Identification of Small Molecule Inducers of Hypoxia Response (AID 2120; active means well fitted curve in the direction sought with a large enough effect in the signal ratio, with a control signal flat, not every such curve was filed as active; the % refers to the signal ratio; further: 0% is about no effect). As to conditions: hypoxia response reporter cells, beta-lactamase ratio readout; series mostly up to 104 µM. Summed up:
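Induction of beta-lactamase reporter activity was measured in CellSensor HRE-bla ME-180 cells after 17 h compound treatment at 37 degrees C, using CCF4 substrate and the 460nm/530nm emission ratio to derive AC50 values.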

Test [17] deals with Peroxisome proliferator-activated receptor alpha (Homo sapiens) (UniProt Q07869). In words: qHTS assay for small molecule agonists of the peroxisome proliferator-activated receptor alpha (PPARalpha) signaling pathway (AID 651778). Further: % of control where 0% means no effect. The note with it: PathHunter PPARalpha complementation, chemiluminescence, 6 h; max response: hits give high values. Summed up: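 Chemiluminescence from complemented enzyme reported PPARalpha activation in cells after 6 hr of compound treatment at 37 C. The detection reagent was incubated for 60 min at room temperature, and compounds were scored as agonists.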
Sequence of Peroxisome proliferator-activated receptor alpha (Homo sapiens) (Q07869 whole entry, looked up): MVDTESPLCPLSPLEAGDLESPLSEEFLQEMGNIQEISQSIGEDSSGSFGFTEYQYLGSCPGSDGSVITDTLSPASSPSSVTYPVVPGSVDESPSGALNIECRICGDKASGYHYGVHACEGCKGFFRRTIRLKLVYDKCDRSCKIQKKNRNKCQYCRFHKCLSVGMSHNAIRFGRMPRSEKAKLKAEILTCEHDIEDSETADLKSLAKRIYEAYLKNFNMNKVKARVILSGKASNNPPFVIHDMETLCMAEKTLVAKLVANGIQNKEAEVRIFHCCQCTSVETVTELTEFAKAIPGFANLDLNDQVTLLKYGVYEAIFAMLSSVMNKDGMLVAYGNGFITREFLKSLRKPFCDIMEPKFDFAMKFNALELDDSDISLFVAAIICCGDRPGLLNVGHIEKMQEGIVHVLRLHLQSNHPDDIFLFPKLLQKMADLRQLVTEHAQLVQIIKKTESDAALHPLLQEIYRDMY

Test [18] can be described thus: qHTS assay for small molecule agonists of the antioxidant response element (ARE) signaling pathway measured by Nrf2-dependant transcriptional activity - cell viability counter screen (AID 720653; active means well fitted curve in the direction sought with a large enough effect in the repeat runs; an effect the other way counts as inactive or inconclusive; further: on the % scale 0 is the no-effect control and ±100 the full control effect). The note with it: ARE-bla HepG2 viability, CellTiter-Glo ATP luminescence, 16 h; max response: hits give low values. Summed up: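 Cytotoxicity counter screen: intracellular ATP quantified by CellTiter-Glo luminescence in the same ARE-bla HepG2 plates, after 16 h compound exposure and a 2 h beta-lactamase substrate step.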

Test [19] is described as follows: qHTS assay for cell viability of HEK293 cells (AID 743288). Further: nearly all actives have a fitted effect of over 50% in size. Further: potency means the concentration at half of the fitted maximal effect. On max response: on the % scale 0 is the no-effect control and ±100 the full control effect. As to conditions: ATP luminescence (CellTiter-Glo), 18 h; max response: hits give low values. Summed up: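 Parental HEK293 cells were seeded at 2,000 cells/well, rested at least 5 h at 37 C, then exposed to compounds in DMSO for 18 h at 37 C. Viability was read as ATP-dependent luciferase luminescence after 30 min at room temperature.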

Test [20] can be described thus: qHTS assay for cell viability of the p53RE-bla HCT-116 cell line (AID 743292). Further: on the % scale 0 is the no-effect control and ±100 the full control effect; nearly all actives have a fitted effect of over 55% in size. The note with it: p53RE-bla HCT-116 viability, ATP luminescence, 16 h; series mostly up to 95 µM. Summed up: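 Viability of compound-treated p53RE-bla HCT-116 cells is taken from ATP-dependent luciferase luminescence. Treatment lasts 16 h at 37 C after a 5 h settling period; detection follows 30 min at room temperature.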

Values joined by “and” are separate entries in the source; they are usually repeats but may differ in a detail not shown here. Equal values may be shown once. Unmarked numbers belong to inactive results. Results filed as inconclusive are left out. Active and inactive are the calls of the source. Unless noted, the call rests on the fitted dose curve; in most records, active means well fitted curve in the direction sought with a large enough effect; inconclusive means small, poorly fitted or top-dose-only effect, or another doubt; inactive means no such curve, though single readings can be large; an effect the other way counts as inactive or inconclusive. Some results are limits rather than exact numbers.

Regarding `COc1ccc([N+](=O)[O-])cc1N`, in test [1], the Potency is greater than 92 µM. Besides, the Potency entry in [2], in [3], in [4], in test [5], in test [6] and in test [9] was “inactive” each time. For the same compound, the Potency entry in [13], in test [14], in test [15], in [16] and in test [20] was “inactive” throughout. The call in [7], in test [8], in [11] and in test [12] was inactive. Moreover, in test [10], the caspase-3 activation is -2.76%. Further, the max response is -6.59% and -0.402% in test [17]; -6.61% and -1.85% in test [18]; -2.82% and -3.03% in test [19].
With `c1c[nH]cn1`, the Potency in test [1] is greater than 92 µM. Besides, the Potency entry in [2], in test [3], in [4], in test [5], in test [6] and in [9] was “inactive” in each case. The Potency result in [13], in test [14], in [15], in test [16] and in test [20] was “inactive” in each case. The outcome in test [7], in [8], in test [11] and in test [12] was inactive. Moreover, the caspase-3 activation in test [10] is -0.608%. Also, the max response is -0.778% in test [17], -2.06% in [18] and -0.708% in test [19].
For `Cc1ccc(S(N)(=O)=O)cc1`, in test [1], the Potency was greater than 92 µM. Besides, the Potency result in test [2], in [3], in [4], in [5], in test [6] and in test [9] was “inactive” each time. The Potency result in test [13], in test [14], in [15], in [16] and in test [20] was “inactive” throughout. Further, the compound was classed as inactive in test [7], in [8], in test [11] and in [12]. Also, the caspase-3 activation in test [10] is -1.71%. The max response in [17] is -6.35% and -0.652%; in test [18], 3.25% and -8.35%; in test [19], -5.31% and -1.83%.
For `c1cc2c3c(c1)ccc1cccc(c13)C2`, the Potency in test [1] is greater than 92 µM. The Potency entry in test [2], in [3], in test [4], in test [5], in [6] and in test [9] was “inactive” each time. Also, the Potency result in [13], in [14], in test [15], in [16] and in test [20] was “inactive” each time. Also, the outcome in test [7], in [8], in test [11] and in test [12] was inactive. Also, the caspase-3 activation in test [10] was -1.87%. Besides, the max response in test [17] is 6.26%; in [18] it was -4.5%; in [19] it was 3.07%.
For `C=C1CC[C@H](O)C/C1=C/C=C1\CCC[C@]2(C)[C@@H]([C@H](C)CCCC(C)C)CC[C@@H]12`, the Potency in [2] is 39.8 µM (active); in [5], 31.6 µM (active); in test [14], 50.1 µM (active); in [15] it was 39.8 µM (active); in test [19] it was 44.7 µM (active). For the same compound, the Potency entry in test [3], in test [4], in test [6] and in [16] was “inactive” throughout. Also, the compound was classed as inactive in [7], in test [11] and in [12]. In test [10], the caspase-3 activation is 173% (active). Also, the max response in [17] is -0.403%; in test [18], -9.05%.
For `Brc1cc(Br)c(Oc2cc(Br)c(Br)cc2Br)cc1Br`, the Potency in test [1] is greater than 92 µM. The Potency result in [2], in test [3], in [4], in test [5], in test [6] and in [9] was “inactive” in each case. For the same compound, the Potency result in [13], in test [14], in test [15], in test [16] and in [20] was “inactive” each time. The compound was called inactive in test [7], in test [8], in test [11] and in [12]. Further, the caspase-3 activation in test [10] is 0.345%. Besides, the max response was -1.94% in test [17], -7.08% in [18] and -23.2% in test [19].
